Assay results: the supplement of paper PMC10849652
About 7,900 targets were measured; listed, in parts, are those with a hit and a random draw of the rest. About 0.6% of all pairs of compound and target were hits.

How the values were obtained:
Assay in all cases: log2 fold change, soluble protein after heating vs DMSO (PISA); higher = thermal stabilisation; K562 cells, 10 uM, 30 min; active = over 0.2 and 3.5 SD of the protein, either way, in both replicates (recomputed)
[1] = compound: CS(=O)(=O)c1ccc(-c2cnc(N)c(C(=O)Nc3ccccc3)n2)cc1
How it was run: (§1)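 K562 cells at 2×10^6 cells/mL were treated with 10 μM compound for 30 min. Aliquots were heated for 3 min across 48°C-58°C, pooled, and extracted in PBS with 0.5% NP-40 at 4°C; soluble protein was the supernatant after 21,000xg for 90 min. Soluble protein was quantified by TMTpro 16plex LC-MS/MS with channel sums equalised, and reported as log2 fold change in thermal stability against DMSO controls, with values from duplicates.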

[2] = compound: C[C@@H](Oc1cc(-c2cnn(C3CCNCC3)c2)cnc1N)c1c(Cl)ccc(F)c1Cl [crizotinib]
How it was run: as §1

[3] = compound: C[C@@H]1COCCN1C2=NC(=NC(=C2)C3(CC3)S(=O)(=O)C)C4=C5C=CNC5=CC=C4
How it was run: as §1

[4] = compound: C[C@H](C1=CC=C(C=C1)C(=O)NC2=C3C=CNC3=NC=C2)N
How it was run: as §1

[5] = compound: C[C@H](Nc1ncnc2nc[nH]c12)c1cc2cccc(Cl)c2c(=O)n1-c1ccccc1 [duvelisib]
How it was run: as §1

[6] = compound: Cc1cc(Nc2cc(CN3CCOCC3)c3nc(C)c(Cc4ccc(Cl)cc4F)n3n2)n[nH]1 [gandotinib]
How it was run: as §1

[7] = compound: Cc1cc(Nc2cc(N3CCN(C)CC3)nc(Sc3ccc(NC(=O)C4CC4)cc3)n2)n[nH]1 [tozasertib]
How it was run: as §1

[8] = compound: Cc1cc(SCc2sc(-c3ccc(C(F)(F)F)cc3)nc2C)ccc1OCC(=O)O
How it was run: as §1

[9] = compound: Cc1ccc(-n2nc(C(C)(C)C)cc2NC(=O)Nc2ccc(OCCN3CCOCC3)c3ccccc23)cc1 [doramapimod]
How it was run: as §1

[10] = compound: Cc1ccc(C(=O)N(CCCN)[C@@H](c2nc3cc(Cl)ccc3c(=O)n2Cc2ccccc2)C(C)C)cc1 [ispinesib]
How it was run: as §1

Measured: log2 fold change

GLRX3 (UniProt O76003)
Chain of UniProt O76003 (O76003 whole entry, looked up): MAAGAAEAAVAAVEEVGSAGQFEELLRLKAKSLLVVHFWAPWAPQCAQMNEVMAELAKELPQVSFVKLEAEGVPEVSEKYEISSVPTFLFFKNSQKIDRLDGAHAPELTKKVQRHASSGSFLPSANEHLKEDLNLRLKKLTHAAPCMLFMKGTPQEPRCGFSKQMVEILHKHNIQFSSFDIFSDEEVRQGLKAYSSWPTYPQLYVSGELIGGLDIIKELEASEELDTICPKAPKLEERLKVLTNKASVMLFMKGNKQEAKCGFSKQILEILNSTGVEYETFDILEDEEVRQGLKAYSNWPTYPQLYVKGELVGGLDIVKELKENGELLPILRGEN
inactive: [1] 0.03 | [2] 0.098 | [3] 0.06 | [4] -0.068 | [5] 0.043 | [6] -0.094 | [7] 0.077 | [8] 0.041 | [9] -0.075 | [10] 0.068

FDFT1 (UniProt P37268)
Chain of UniProt P37268 (P37268 whole entry, looked up): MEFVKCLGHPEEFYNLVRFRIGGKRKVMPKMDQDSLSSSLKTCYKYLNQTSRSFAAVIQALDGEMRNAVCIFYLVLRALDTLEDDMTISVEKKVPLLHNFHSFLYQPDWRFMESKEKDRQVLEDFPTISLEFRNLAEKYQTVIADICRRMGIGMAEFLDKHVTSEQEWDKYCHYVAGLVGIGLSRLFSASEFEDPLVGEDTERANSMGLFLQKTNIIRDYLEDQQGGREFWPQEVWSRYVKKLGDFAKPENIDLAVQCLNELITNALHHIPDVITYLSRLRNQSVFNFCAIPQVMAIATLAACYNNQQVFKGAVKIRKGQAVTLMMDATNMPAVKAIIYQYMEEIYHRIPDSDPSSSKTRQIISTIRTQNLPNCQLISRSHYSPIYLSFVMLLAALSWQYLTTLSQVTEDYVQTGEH
inactive: [1] -0.009 | [2] 0.105 | [3] -0.032 | [4] -0.065 | [6] 0.061 | [7] -0.032 | [8] 0.174 | [9] 0.02 | [10] 0.077
active: [5] 0.32

GAK (UniProt O14976)
Chain of UniProt O14976 (O14976 whole entry, looked up): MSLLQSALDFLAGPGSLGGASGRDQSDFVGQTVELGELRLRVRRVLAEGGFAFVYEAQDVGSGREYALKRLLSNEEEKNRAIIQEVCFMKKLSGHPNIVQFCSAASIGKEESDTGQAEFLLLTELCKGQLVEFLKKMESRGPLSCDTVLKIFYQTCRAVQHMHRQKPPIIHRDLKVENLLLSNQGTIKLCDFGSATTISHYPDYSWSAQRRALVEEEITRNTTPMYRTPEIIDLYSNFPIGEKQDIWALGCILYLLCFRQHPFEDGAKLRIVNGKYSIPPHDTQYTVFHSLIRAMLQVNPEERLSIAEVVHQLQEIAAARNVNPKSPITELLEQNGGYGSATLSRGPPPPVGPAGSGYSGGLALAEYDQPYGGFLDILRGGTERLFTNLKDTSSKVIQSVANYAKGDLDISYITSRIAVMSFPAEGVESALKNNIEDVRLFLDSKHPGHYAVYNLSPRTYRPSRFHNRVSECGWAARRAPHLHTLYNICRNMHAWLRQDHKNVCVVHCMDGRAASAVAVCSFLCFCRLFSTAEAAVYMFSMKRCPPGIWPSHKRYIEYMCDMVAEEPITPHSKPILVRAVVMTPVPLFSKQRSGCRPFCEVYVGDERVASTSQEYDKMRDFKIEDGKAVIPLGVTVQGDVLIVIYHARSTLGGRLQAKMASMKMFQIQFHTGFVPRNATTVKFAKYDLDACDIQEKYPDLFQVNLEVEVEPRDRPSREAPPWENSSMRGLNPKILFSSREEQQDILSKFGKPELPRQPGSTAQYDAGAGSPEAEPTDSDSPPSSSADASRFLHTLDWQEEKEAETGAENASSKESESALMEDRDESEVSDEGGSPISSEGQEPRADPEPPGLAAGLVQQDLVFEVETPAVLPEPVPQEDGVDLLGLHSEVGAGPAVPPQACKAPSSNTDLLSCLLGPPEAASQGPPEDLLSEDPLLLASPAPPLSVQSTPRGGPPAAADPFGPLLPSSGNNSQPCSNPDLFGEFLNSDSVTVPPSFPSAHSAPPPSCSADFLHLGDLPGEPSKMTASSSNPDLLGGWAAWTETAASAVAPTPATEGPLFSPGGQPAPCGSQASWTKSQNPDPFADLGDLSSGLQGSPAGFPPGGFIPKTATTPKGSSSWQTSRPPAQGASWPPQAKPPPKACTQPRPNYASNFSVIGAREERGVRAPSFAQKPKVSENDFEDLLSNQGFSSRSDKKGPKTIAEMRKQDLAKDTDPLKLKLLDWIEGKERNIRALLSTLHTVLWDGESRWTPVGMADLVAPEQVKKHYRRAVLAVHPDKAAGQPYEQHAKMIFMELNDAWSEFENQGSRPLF
inactive: [1] 0.49 | [2] 0.115 | [3] -0.081 | [4] 1.26 | [5] -0.245 | [6] 0.02 | [7] 0.223 | [8] -0.121 | [9] 0.206 | [10] -0.157

GSTM4 (UniProt Q03013)
inactive: [1] -0.181 | [2] -0.006 | [3] 0.004 | [4] 0.054 | [5] 0.101 | [6] -0.028 | [7] -0.068 | [8] 0.035 | [9] -0.037 | [10] -0.012

GSR (UniProt P00390)
Chain of UniProt P00390 (P00390 whole entry, looked up): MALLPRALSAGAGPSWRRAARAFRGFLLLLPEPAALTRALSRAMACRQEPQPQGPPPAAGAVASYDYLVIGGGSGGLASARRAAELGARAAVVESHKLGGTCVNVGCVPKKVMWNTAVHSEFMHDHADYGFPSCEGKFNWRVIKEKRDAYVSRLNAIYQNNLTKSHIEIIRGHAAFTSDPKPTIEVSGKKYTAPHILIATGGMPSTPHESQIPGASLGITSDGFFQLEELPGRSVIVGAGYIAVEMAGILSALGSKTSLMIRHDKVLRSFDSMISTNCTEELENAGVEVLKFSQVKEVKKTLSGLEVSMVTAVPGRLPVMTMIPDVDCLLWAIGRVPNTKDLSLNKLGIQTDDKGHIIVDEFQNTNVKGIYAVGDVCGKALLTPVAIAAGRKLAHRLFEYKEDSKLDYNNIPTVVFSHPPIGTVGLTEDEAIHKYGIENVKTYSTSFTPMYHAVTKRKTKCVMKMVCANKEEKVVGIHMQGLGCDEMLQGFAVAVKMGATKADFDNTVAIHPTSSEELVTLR
inactive: [1] 0.009 | [2] 0.046 | [3] 0.029 | [4] -0.085 | [5] 0.014 | [6] 0.002 | [7] -0.011 | [8] -0.02 | [9] -0.047 | [10] -0.003

HNRNPH2 (UniProt P55795)
Chain of UniProt P55795 (P55795 whole entry, looked up): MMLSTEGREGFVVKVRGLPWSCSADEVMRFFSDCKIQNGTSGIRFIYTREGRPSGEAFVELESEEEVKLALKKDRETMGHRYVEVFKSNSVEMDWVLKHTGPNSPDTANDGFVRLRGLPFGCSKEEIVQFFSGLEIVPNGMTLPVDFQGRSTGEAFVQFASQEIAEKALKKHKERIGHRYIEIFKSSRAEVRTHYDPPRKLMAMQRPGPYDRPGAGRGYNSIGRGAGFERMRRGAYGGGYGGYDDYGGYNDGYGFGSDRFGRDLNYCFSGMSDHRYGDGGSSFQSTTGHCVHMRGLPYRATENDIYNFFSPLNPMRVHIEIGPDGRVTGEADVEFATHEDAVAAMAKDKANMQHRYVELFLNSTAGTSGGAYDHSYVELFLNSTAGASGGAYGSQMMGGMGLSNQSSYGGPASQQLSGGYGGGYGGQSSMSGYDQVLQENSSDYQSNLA
inactive: [1] 0.029 | [2] -0.171 | [3] 0.096 | [4] -0.023 | [5] 0.054 | [6] 0.06 | [7] 0.113 | [8] 0.177 | [9] -0.024 | [10] -0.159

H2AZ1 (UniProt P0C0S5)
inactive: [1] -0.027 | [2] -0.062 | [3] -0.47 | [4] 0.345 | [5] -0.09 | [6] -0.006 | [7] -0.146 | [8] -0.084 | [9] 0.178 | [10] -0.147

HDDC2 (UniProt Q7Z4H3)
Chain of UniProt Q7Z4H3 (Q7Z4H3 whole entry, looked up): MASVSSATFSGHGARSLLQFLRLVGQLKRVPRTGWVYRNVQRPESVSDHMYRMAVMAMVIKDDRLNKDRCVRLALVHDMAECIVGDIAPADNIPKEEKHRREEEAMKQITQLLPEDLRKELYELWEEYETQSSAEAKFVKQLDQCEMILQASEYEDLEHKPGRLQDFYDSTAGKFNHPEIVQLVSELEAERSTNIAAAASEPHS
inactive: [1] 0.044 | [2] -0.058 | [3] 0.106 | [4] -0.103 | [5] 0.04 | [6] 0.032 | [7] 0.026 | [8] 0.024 | [9] 0.031 | [10] 0.228

GTF2E2 (UniProt P29084)
Chain of UniProt P29084 (P29084 whole entry, looked up): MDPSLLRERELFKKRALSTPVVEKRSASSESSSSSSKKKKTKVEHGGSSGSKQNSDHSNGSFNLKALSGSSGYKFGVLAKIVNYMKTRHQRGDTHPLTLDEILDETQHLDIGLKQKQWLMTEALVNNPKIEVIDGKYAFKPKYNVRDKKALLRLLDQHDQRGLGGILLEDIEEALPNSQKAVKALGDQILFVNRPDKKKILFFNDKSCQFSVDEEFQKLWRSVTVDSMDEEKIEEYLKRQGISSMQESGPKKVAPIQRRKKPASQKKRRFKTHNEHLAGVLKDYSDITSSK
inactive: [1] 0.037 | [2] 0.012 | [3] -0.029 | [4] -0.002 | [5] 0.051 | [6] -0.03 | [7] 0.02 | [8] 0.071 | [9] -0.025 | [10] -0.01

GMEB1 (UniProt Q9Y692)
Chain of UniProt Q9Y692 (Q9Y692 whole entry, looked up): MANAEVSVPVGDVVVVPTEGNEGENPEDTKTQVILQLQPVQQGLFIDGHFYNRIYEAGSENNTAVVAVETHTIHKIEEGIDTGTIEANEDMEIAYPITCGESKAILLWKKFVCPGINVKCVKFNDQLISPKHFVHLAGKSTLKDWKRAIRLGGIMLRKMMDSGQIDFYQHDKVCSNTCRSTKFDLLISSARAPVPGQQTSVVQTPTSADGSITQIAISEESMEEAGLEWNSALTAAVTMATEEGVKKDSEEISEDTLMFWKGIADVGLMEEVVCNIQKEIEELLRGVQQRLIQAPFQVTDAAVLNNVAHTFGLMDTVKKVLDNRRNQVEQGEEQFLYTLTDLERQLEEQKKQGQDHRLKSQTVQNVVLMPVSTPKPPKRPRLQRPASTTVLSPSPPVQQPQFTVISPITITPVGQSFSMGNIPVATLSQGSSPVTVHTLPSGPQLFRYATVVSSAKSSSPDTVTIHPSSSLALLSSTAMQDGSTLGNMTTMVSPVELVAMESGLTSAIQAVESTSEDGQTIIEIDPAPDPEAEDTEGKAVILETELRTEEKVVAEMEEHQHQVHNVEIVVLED
inactive: [1] -0.036 | [2] 0.02 | [3] 0.04 | [4] -0.045 | [5] 0.025 | [6] -0.11 | [7] 0.03 | [8] 0.049 | [9] -0.038 | [10] 0.01

GLIPR2 (UniProt Q9H4G4)
Chain of UniProt Q9H4G4 (Q9H4G4 whole entry, looked up): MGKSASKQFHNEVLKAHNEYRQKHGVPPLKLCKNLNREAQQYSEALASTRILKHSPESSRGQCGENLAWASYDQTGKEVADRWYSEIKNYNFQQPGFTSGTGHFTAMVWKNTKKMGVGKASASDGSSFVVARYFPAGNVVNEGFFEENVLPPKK
active: [10] -0.459
inactive: [1] 0.034 | [2] -0.243 | [3] -0.018 | [4] -0.064 | [5] 0.1 | [6] 0.157 | [7] -0.062 | [8] 0.007 | [9] -0.01

IFT74 (UniProt Q96LB3)
Chain of UniProt Q96LB3 (Q96LB3 whole entry, looked up): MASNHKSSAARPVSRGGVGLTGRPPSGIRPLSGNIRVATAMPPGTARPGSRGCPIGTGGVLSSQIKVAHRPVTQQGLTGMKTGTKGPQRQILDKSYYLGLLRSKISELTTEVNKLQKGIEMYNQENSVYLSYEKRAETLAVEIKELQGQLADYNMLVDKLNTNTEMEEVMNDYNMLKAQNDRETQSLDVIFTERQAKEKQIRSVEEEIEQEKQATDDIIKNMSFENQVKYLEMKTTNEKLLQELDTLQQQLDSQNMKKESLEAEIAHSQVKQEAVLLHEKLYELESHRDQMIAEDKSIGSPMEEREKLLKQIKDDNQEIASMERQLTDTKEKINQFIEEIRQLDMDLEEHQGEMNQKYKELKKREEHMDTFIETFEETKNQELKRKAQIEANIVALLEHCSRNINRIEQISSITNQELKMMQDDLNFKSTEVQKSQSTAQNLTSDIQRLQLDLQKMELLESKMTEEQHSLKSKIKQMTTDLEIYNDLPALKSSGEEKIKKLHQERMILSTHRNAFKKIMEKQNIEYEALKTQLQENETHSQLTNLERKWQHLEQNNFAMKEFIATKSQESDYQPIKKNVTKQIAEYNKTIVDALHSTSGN
inactive: [1] 0.21 | [2] -0.04 | [3] 0.014 | [4] 0.088 | [5] 0.068 | [6] -0.02 | [7] -0.136 | [8] -0.094 | [9] 0.095 | [10] -0.133

HSD17B12 (UniProt Q53GQ0)
active: [6] 0.371
inactive: [1] 0.046 | [2] 0.191 | [3] 0.012 | [4] -0.061 | [5] 0.063 | [7] -0.018 | [8] 0.055 | [9] -0.009 | [10] 0.243
